Screening results: PubChem BioAssay, National Center for Advancing Translational Sciences (NCATS)
An excerpt weighted towards active compounds, which were near 2.2% of everything screened.
Mm-Cpn inhibitor = inhibitors of Methanococcus maripaludis chaperonin TRiC (MmCpn); purified Mm-Cpn ATPase, ADP Transcreener TR-FRET; Potency, µM (top dose mostly 76.9 µM), inactives show top-dose activity, negative = inhibition, usual class: inhibitors; hit rate 0.031% among 330,000; note: potency is the fitted concentration of half-maximal effect; % is set by controls: 0 for no effect and ±100 for the full control effect; nearly all actives have a fitted effect of over 80% in size
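25 nM Mm-CPN + cpd, 10 min 37°C; + 10 uM ATP, 30 min 37°C; buffer 30 mM Tris pH 7.4, 100 mM KCl, 5 mM MgCl2, 1 mM DTT; Transcreener ADP HTRF detection 30 min RT.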
GLP-1R inv ag = inverse agonists of human GLP-1 receptor | hit rate 1.6% among 410,000 | P43220 | HEK293 GLP-1R CRE-luciferase, luminescence, 24 h; GLP-1R form is constitutively active | Potency, µM (highest dose often 38.3 µM), for inactives: at the highest dose activity change, negative = inhibition, actives largely listed as inhibitors; note: potency is the fitted concentration of half-maximal effect; % is set by controls: 0 for no effect and ±100 for the full control effect; nearly all actives have a fitted effect of over 55% in size
Target sequence (P43220 whole entry, looked up): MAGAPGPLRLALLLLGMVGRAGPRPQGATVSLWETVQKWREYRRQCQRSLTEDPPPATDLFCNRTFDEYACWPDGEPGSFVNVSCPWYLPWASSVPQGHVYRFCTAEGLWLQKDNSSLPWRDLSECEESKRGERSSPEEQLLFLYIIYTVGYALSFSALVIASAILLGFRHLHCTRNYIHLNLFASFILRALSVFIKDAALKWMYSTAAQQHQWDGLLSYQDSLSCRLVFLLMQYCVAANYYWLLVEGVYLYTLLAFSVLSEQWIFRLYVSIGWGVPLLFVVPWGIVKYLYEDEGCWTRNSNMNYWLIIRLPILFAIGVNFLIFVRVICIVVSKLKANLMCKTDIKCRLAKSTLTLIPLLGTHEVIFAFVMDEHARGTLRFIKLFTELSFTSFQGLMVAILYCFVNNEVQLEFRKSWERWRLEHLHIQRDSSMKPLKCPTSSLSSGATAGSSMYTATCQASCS
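Assay principle: reduced luminescence from a cAMP-responsive reporter in HEK293 cells co-expressing a constitutively active GLP-1R. Conditions: 24 hr compound incubation, 37 deg C, 5% CO2.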
uPA generation = blocks generation of uPA at the cell surface; hit rate 0.31% among 330,000; Potency, µM (highest dose often 38.3 µM), inactives show top-dose activity change, negative = inhibition, most hits filed as inhibitors; cell surface uPA generation assay, qHTS; active = well fitted inhibition curve with a large enough effect; inconclusive = small, poorly fitted or top-dose-only effect; inactive = no such curve, though single readings can be large or run the other way; tested in mouse RAW 264.7 cells; note: potency is the fitted concentration of half-maximal effect; % is set by controls: 0 for no effect and ±100 for the full control effect; nearly all actives have a fitted effect of over 55% in size
CCT modulator = modulators of cytosolic chaperonin (CCT/TRiC) activity. hit rate 0.3% among 360,000. purified chaperonin ATPase assay, HTRF ADP detection, 30 min. activity change, % (test concentration not listed), hits read low. AID 651819; in the data active = activity change below about -30%; note: % is set by controls: 0 for no effect and ±100 for the full control effect
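We incubate TRiC, 40 or 20 nM final, with library compounds at 76 uM and 10 uM ATP for 30 min at 37 °C. ADP formed is detected with Transcreener HTRF reagents after 30 min at room temperature.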
GLP1R ag = activates the human GLP-1 receptor | hit rate 0.007% among 380,000 | Potency, µM (titrated, usually from 45.6 µM), inactives show top-dose activation, hits mostly activators | HEK293 GLP-1R CRE-luciferase, luminescence, 4-6 h; cells express a hypersensitive GLP-1R form; note: potency is the fitted concentration of half-maximal effect; % of control where 0% means no effect
HEK293 tox = cytotoxicity in counter-screen for GLP-1R inverse agonists. HEK293 cAMP-luciferase reporter cells, luminescence, 24 h. Potency, µM (highest dose often 38.3 µM), for inactives: at the top dose activity change, negative = inhibition, usual class: inhibitors. hit rate 0.13% among 410,000;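 note: loss of luciferase light is scored as toxicity; potency is the fitted concentration of half-maximal effect; % is set by controls: 0 for no effect and ±100 for the full control effect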
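Luminescence readout: signal drop marks cytotoxicity. Plated cells grew 12 h at 37 °C, 5% CO2, received 23 nL compound for 24 h, then got luciferase reagent, read after 12 min at RT.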
* hit, by the source's call; ? = inconclusive; / = no result shown; [ ] = dose if it differs, or a comment. Unless noted, calls come from the whole dose curve; as a rule, active = well fitted curve in the direction sought with a large enough effect; inconclusive = small, poorly fitted or top-dose-only effect, or another doubt; inactive = no such curve, though single readings can be large; an effect the other way counts as inactive or inconclusive.

SMILES	Mm-Cpn inhibitor	GLP-1R inv ag	uPA generation	CCT modulator	GLP1R ag	HEK293 tox
c1ccc(-c2cnc(-c3ccccn3)nn2)cc1	/	?	6.3µM*	1	0%	-6%
CCN(C(=O)CSc1nc2ccccc2nc1Cc1ccc(F)cc1)c1cccc(C)c1	/	14%	/	/	/	0%
COc1cccc(OC)c1C(=O)Nc1cccc(-c2nc3cc(C)cc(C)c3o2)c1	/	0%	/	/	3%	-5%
CCOC(=O)c1c(NC(=O)CSc2nnc(-c3ccco3)o2)sc(C(C)=O)c1C	/	1%	-12%	-60*	-6%	-4%
COc1cc(OC)c(C(=O)C=Cc2ccc(OC)c(OC)c2)c(OC)c1	/	?	-13%	-1	11%	?
COCCCNC(=O)Cc1c(C)c2c(cc(C)c3c(C(C)(C)C)coc32)oc1=O	-1%	?	0.28µM*	-2	13%	?
O=[N+]([O-])c1cc(C(F)(F)F)ccc1NCCNC(=S)Nc1ccc(Cl)cc1	3%	11µM*	?	-4	-6%	-57%
C[C@@H](c1ccccc1)N1C[C@H](COCc2ccccc2)Oc2cc(N3CC[C@H](O)C3)ccc2S1(=O)=O	/	10µM*	/	-1	-1%	-12%
COc1cc(/C=N/Nc2nc(Nc3ccccc3)nc(N3CCOCC3)n2)ccc1OC(=O)c1ccco1	0%	4.5µM*	?	-2	5%	-26%
O=C1c2ccccc2C(=O)N1CC(=O)N1c2ccccc2CCc2ccccc21	1%	0%	-1%	-3	-3%	-21%
CC1CCC(N(C)C(=O)CN2C(=O)NC(c3ccccc3)(c3ccccc3)C2=O)CC1 (centres undefined)	/	10µM*	/	-3	-3%	-2%
Cc1cc(/C=C2\SC(=S)N(Cc3ccco3)C2=O)c(C)n1-c1cccnc1	0%	-2%	2%	-2	2%	66%
COc1ccc(SC[C@H](C)CN2CC[C@H](NC(=O)OCc3ccccc3)CCC2=O)cc1	2%	10µM*	-23%	-2	12%	16%
CN(C)c1cccc(NC(=O)c2ccco2)c1	-4%	50%	0%	0	6%	2%
COc1ccc(-c2nc3ccccc3n2Cc2ccc(Cl)cc2)cc1	/	10µM*	/	/	/	-2%
CCOC(=O)C1CCCN(C(=O)c2[nH]c3ccccc3c2Sc2ccc(Cl)cc2)C1 (centres undefined)	/	11µM*	/	/	/	?
COc1ccc(OC)c(C(C)NC(=O)Cn2c(=O)cc(C)c3c(C)nn(-c4ccc(C)cc4)c32)c1 (centres undefined)	/	6%	/	/	/	12%
CCOC(=O)c1sc(NC(=O)CCc2ccccc2)nc1C	4%	-27%	4.5µM*	0	-5%	-16%
COc1ccccc1NC(=S)N(Cc1ccco1)Cc1cc2cccc(C)c2[nH]c1=O	-1%	?	-2%	-1	8%	-1%
CC1=C(C(=O)Nc2ccc(Cl)cc2)C(C(C)C)n2nc(SCc3cccc(C)c3)nc2N1 (centres undefined)	/	-15%	/	/	-1%	-10%
CCN(CC)C(=O)C1CCN(S(=O)(=O)c2c(C)noc2/C=C/c2cccc(C)c2)CC1	-2%	10µM*	-13%	-2	9%	-10%
COc1ccc(C)cc1NC(=O)c1cc2c(s1)-c1ccccc1SC2	/	-11%	/	/	/	-9%
COc1ccc2c(-c3ccc(OCCN4CCOCC4)cc3)c(-c3ccccc3OC)sc2c1	32µM*	?	-22%	-1	12%	22%
CCOc1ccc(NC(=S)c2ccc3ccccc3n2)cc1	-3%	-3%	12%	-30*	-3%	-11%
Cc1ccc(NC(=O)c2cnn(-c3ccccc3)c2NC(=O)c2ccco2)cc1C	0%	?	6%	-39*	1%	-1%
SMILES	Mm-Cpn inhibitor	GLP-1R inv ag	uPA generation	CCT modulator	GLP1R ag	HEK293 tox
CCN(CC)c1ccc(NS(=O)(=O)c2cc(-c3onc(C)c3C)ccc2OC)c(C)c1	/	-18%	/	/	/	-1%
Cc1cc2c(n1-c1ccc(C(=O)NCC(C)c3ccccc3)cc1)CCCC2 (centres undefined)	/	2%	/	/	/	-14%
COc1cc(S(=O)(=O)N2CCCCCC2)c(OC)cc1Br	0%	4.5µM*	-4%	1	2%	10%
O=[N+]([O-])c1ccc(-n2nnnc2-c2ccccc2)c([N+](=O)[O-])c1	0%	?	-15%	1	-29%	10µM*
CCN1CCN(Cc2ccc(NC(=O)c3ccc(C)c(NC(=O)c4cc(-c5ccc(Br)cc5)n[nH]4)c3)cc2C(F)(F)F)CC1	3%	?	13µM*	-2	0%	?
COc1ccc(NC(=O)C2(C)CCN2C(=O)c2ccccc2CCc2ccccc2)cc1OC (centres undefined)	/	?	/	2	-1%	?
N/C(=N\OC(=O)/C=C/c1ccccc1)c1ccccc1	0%	-2%	-8%	-2	-4%	-1%
Cc1ccc(-n2cc(-c3ccccc3)c3c(NC4CCCC4)ncnc32)cc1	/	2.5µM*	/	/	/	-8%
COc1cccc(C(=O)Nn2c(-c3cccs3)nc3ccccc3c2=O)c1OC	1%	-30%	-2%	-1	10%	-9%
Cc1nn(C)c(Cl)c1S(=O)(=O)N[C@@H](c1ccccc1)[C@]1(C)C[C@H]1[C@@H](C)C(=O)Nc1ccc2ccccc2c1	-1%	?	-26%	-70*	-4%	?
CSc1ccc(Cn2c(C)c(C(=O)NCc3ccc(Cl)c(Cl)c3)sc2=O)cc1	/	?	/	0	-4%	-3%
O=C(Nc1cccc(C(=O)O)c1)Nc1ccccc1Cl	-1%	4.5µM*	-5%	-2	-4%	-2%
N/C(=N\OC(=O)/C=C/c1ccccc1)c1ccc(Cl)cc1	-2%	5%	1%	0	11%	11µM*
OC[C@@H]1CN(Cc2ccc(F)cc2)C[C@H](n2cnc3c(Nc4ccccc4)ncnc32)O1	/	-15%	/	-13	0%	1%
O=Cc1ccccc1C=O	/	/	/	/	-3%	/
COc1ccc(CNCc2c(C(=O)O)c(C)n(Cc3ccccc3C)c2C)cc1OC	/	10%	/	/	/	-10%
CCOC(=O)c1cnc2ccc(OCC)cc2c1N1CCN(c2ccccc2)CC1	-4%	8.9µM*	8%	-1	0%	-23%
COc1ccc(OC)c(CNS(=O)(=O)c2cc(-c3onc(C)c3C)ccc2C)c1	/	-11%	/	/	/	-10%
CCOC(=O)c1cc(-c2ccccc2C)nn1CC1CC(c2ccc(OC)cc2)=NO1 (centres undefined)	1%	11µM*	11%	0	26%	2%
CCN(Cc1ccccc1)S(=O)(=O)c1ccc2c(c1)CC(C)N2C(=O)C1CCC1 (centres undefined)	/	?	/	/	/	-3%
